Compounds with a hit are over-represented: about 1.9% of the library has one in this group of screens.
ClpP mod: qHTS Assay for Activators of ClpP; Potency, µM (highest dose often 57.5 µM), inactives show at the highest dose activity change, negative = active; AID 651965, 2013; purified B. subtilis ClpP, FRET peptide cleavage, 20 min; ATP-dependent Clp protease proteolytic subunit (Bacillus subtilis (strain 168)), P80244; actives 1.9% (n = 340,000); active = well fitted falling curve with a large enough effect; inconclusive = small, poorly fitted or top-dose-only effect; inactive = no such curve, though single readings can be large or run the other way; note: potency is the fitted concentration of half-maximal effect; the source files actives as falling curves though it sought activators and does not explain the sign; nearly all actives have a fitted effect of over 65% in size
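Buffer: 100 mM Tris/HCl pH8, 100 mM KCl, 0.05% low protease BSA, 2.5% glycerol, 0.01% Tween-20. ClpP 10 microg/mL final; 20 min RT; delta FRET normalized to ADEP and DMSO controls.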
Epigenetic reg: regulators of epigenetic silencing causing reporter derepression in mouse cells; murine LDR cells, GFP reporter derepression, 30 h; Potency, µM (doses to about 53.9 µM), without a hit: at the top dose GFP activation, actives largely listed as activators; actives 0.2% (n = 280,000); active = well fitted activation curve with a large enough effect; inconclusive = small, poorly fitted or top-dose-only effect; note: potency is the fitted concentration of half-maximal effect; % of control where 0% means no effect; nearly all actives have a fitted effect of over 60% in size
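Murine LDR cells bearing a silenced CMV-driven GFP reporter were exposed to compound for 30 h at 37 C. After PBS washes, GFP-positive cells (20-120 um objects) counted by laser-scanning microplate cytometry.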
Menin MLL FP FL: inhibitors of human menin-MLL interaction, wild-type MLL peptide; 290,000 tested, under 10 active; Fluorescence polarization, fluorescein-MLL peptide displacement from menin; FP activity change, % at 61.4 µM; active = well fitted curve in the direction sought with a large enough effect in the polarisation, not every such curve was filed as active; inconclusive = small, poorly fitted or top-dose-only effect, or effect the other way, or a change in a side signal; inactive = no such curve, though single readings can be large or run the other way; the % refers to the polarisation; note: % of control where 0% means no effect
PINK1 modulator: changes PINK1 expression; Potency, µM (doses to about 76.6 µM), inactives show top-dose activation (PINK1 increase), most hits filed as activators; AID 624263; PINK1 immunofluorescence, high-content cytometry, 24 h; actives 0.2% (n = 410,000); active = well fitted activation curve with a large enough effect; inconclusive = small, poorly fitted or top-dose-only effect; cell line not stated here; note: potency is the fitted concentration of half-maximal effect; % of control where 0% means no effect; nearly all actives have a fitted effect of over 65% in size
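Fluorescence from anti-PINK1 antibody, together with nuclear and cell stains, was scanned on a laser-scanning cytometer. Before staining, stable-line cells were incubated 24 hours with compounds at 5 concentrations; primary antibody 12 h at 10 degrees C.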
Menin-MLL TR inh: menin-MLL binding inhibition, Texas Red mutant peptide. Potency, µM (titrated, usually from 61.6 µM), without a hit: top-dose FP activity change, negative = inhibition, actives largely listed as inhibitors. actives 0.23% (n = 270,000). O00255. Menin + Texas Red MLL mutant peptide, fluorescence polarization. AID 1768; active = well fitted inhibition curve with a large enough effect in the polarisation, with a control signal flat, not every such curve was filed as active; inconclusive = small, poorly fitted or top-dose-only effect, or effect the other way, or a change in a side signal; inactive = no such curve, though single readings can be large or run the other way; the % refers to the polarisation; note: potency is the fitted concentration of half-maximal effect; % of control where 0% means no effect
CXXC DNA block: blocks binding of human MLL CXXC domain to DNA; MLL-CXXC / FITC-HOXA9 DNA fluorescence polarization; actives 0.037% (n = 290,000); Potency, µM (top dose mostly 115 µM), for the others: at the highest dose activity change, negative = inhibition, usual class: inhibitors; AID 2662; active = well fitted inhibition curve with a large enough effect in the polarisation, with a control signal flat, not every such curve was filed as active; inconclusive = small, poorly fitted or top-dose-only effect, or effect the other way, or a change in a side signal; inactive = no such curve, though single readings can be large or run the other way; the % refers to the polarisation; note: potency is the fitted concentration of half-maximal effect
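Purified MLL-CXXC (added from a 7 uM solution) was preincubated 5 min at ambient with pinned compounds in 50 mM Tris-HCl pH 7.5, 50 mM NaCl, 1 mM DTT, 0.05% BSA. Fluorescein-labeled HOX-A9 DNA (50 nM solution) followed, 30 min, then polarization read.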
Starred values were filed as active, the others as inactive; ? = inconclusive; nt = no result given; [ ] = remark or other dose.

SMILES	ClpP mod	Epigenetic reg	Menin MLL FP FL	PINK1 modulator	Menin-MLL TR inh	CXXC DNA block
CCc1ccc2[nH]c(=O)c(CN(CCN(C)C)C(=O)Nc3ccccc3OC)cc2c1	28µM*	0%	0	-1%	-9%	0%
COc1cc(OC)c(/C=C/c2ccccn2)c(OC)c1	2%	nt	nt	nt	nt	nt
COc1ccc(C(=O)NNC(=O)OC(C)(C)C)cc1	1%	-1%	-1	1%	nt	30%
COc1ccc(Cn2c(-c3ccc(OC)cc3)n[nH]c2=S)cc1	nt	nt	2	0%	-14%	18%
Cc1ccc2c(N)c(C#N)sc2n1	-5%	1%	-4	-2%	-10%	4%
O=C(NNc1ccccc1F)c1cccs1	0%	nt	nt	0%	nt	nt
CCOC(=O)Cc1c(C)nc2c(-c3cccc(Br)c3)c[nH]n2c1=O	14µM*	0%	2	-1%	?	-9%
Cc1ccc(N(CC(=O)Nc2ccc(-c3nc4ccc(C)cc4s3)cc2)S(C)(=O)=O)cc1	11µM*	-2%	2	3%	?	-9%
COc1ccc(/C=C/C(=O)NCc2cccnc2)cc1	-5%	-1%	1	-1%	-4%	-3%
COC(=O)/C=C/c1cc(O)ccc1O	nt	13%	nt	nt	nt	nt
Cc1cc2c(c(-c3cnccn3)c1)OC(CNC(=O)c1ccc(-n3nc(C)cc3C)cc1)C2 (configuration not stated)	nt	nt	nt	0%	nt	nt
Cc1ccc2[nH]c3c(c2c1)CCCC3=O	?	-3%	1	0%	5%	-6%
Cc1ccc(Cn2c(CCNC(=O)c3cccc(C)c3)nc3ccccc32)cc1	22µM*	1%	nt	20%	nt	nt
CCN(CC)Cc1c(O)ccc2c(=O)c(Oc3ccccc3OC)c(C)oc12	4%	1%	-5	0%	nt	6%
Cn1c(O)c(N=NC(=O)Cc2c[nH]c3ccccc23)c2ccccc21	3.2µM*	nt	nt	0%	nt	nt
COc1ccc(C)cc1N/C(N)=N/c1nc(C)cc(C)n1	-3%	0%	8	-1%	-8%	?
CCc1ccccc1NC(c1nnc(-c2cccc(F)c2)o1)c1ccc(F)cc1Cl (configuration not stated)	-4%	0%	nt	0%	nt	nt
COc1ccc(C(=O)Nc2ccc(N3CCOCC3)cc2)cc1S(=O)(=O)N1CCCC1	1%	nt	nt	1%	nt	nt
COc1ccc(OC)c(NC(=O)c2ccc3c(c2)c(C)c(C)n3Cc2ccc(F)cc2)c1	22µM*	4%	nt	0%	nt	nt
CC(=O)Nc1cc(C(=O)N2CCSCC2)cc2ncn(CCc3ccccn3)c12	nt	nt	nt	0%	nt	nt
CCOC(=O)Cc1cc(=O)n2[nH]c(C)c(-c3ccccc3)c2n1	?	0%	5	1%	nt	-3%
Nc1ccc(/C=C/c2ccnc3ccccc23)cc1	0%	nt	nt	0%	nt	nt
Cc1ccc(S(=O)(=O)N2CCN(c3nc(C)c4c(c3C#N)CC(C)(C)OC4)CC2)cc1	28µM*	-9%	-1	3%	-2%	-7%
CCOC(=O)Nc1cc2c(C)cc(=O)oc2cc1C	16µM*	-3%	16	-1%	-26%	0%
Cc1cc2n(n1)C(c1sccc1C)Nc1ccccc1-2 (configuration not stated)	18µM*	-6%	0	2%	11%	-1%
SMILES	ClpP mod	Epigenetic reg	Menin MLL FP FL	PINK1 modulator	Menin-MLL TR inh	CXXC DNA block
O=c1oc2cc(O)ccc2cc1-c1nc(-c2ccc(Cl)c(Cl)c2)cs1	-13%	7.9µM*	nt	9%	nt	nt
CCOC(=O)c1c(-c2ccc(C)cc2)csc1NC(=O)/C(C#N)=C/c1ccc(O)c(OC)c1	nt	11µM*	?	0%	?	13%
Cc1ccc(Cn2c(SCc3ccc(C(=O)O)cc3)nc3cccnc32)cc1	28µM*	1%	nt	-1%	nt	nt
Cc1cccc(C(=O)N2CCN(Cc3ccc4c(c3)OCO4)CC2)c1	-2%	1%	2	-1%	0%[11.7 µM]	-4%
Cc1ccc2c(c1C)OC(=O)CC2(C)C	32µM*	-2%	nt	2%	1%	5%
COc1ccccc1CNC(=O)c1cnc2sc(N3CCCCCC3)nn2c1=O	14µM*	1%	nt	0%	nt	nt
COC(=O)[C@@H]1CCCN1C(=O)c1cnn(-c2ncc3c(n2)-c2ccccc2CCC3)c1C1CC1	nt	nt	nt	3%	nt	nt
CC1=C(C(=O)N2CCOCC2)C(c2ccc(-c3ccccc3)cc2)NC(=S)N1 (configuration not stated)	28µM*	-2%	?	3%	1%	3%
Nc1c(C(=O)NCC2CCCO2)c2nc3ccccc3nc2n1-c1ccccc1 (configuration not stated)	16µM*	0%	0	-2%	-1%	-8%
Cc1ccc(N=C2C(=O)Nc3ccccc32)c(C)c1	nt	nt	-6	2%	-17%	-6%
O=C(c1ccc(=O)oc1)N1CCN(c2ccc(F)cc2)CC1	32µM*	0%	?	-1%	13%	-1%
CCOc1ccccc1N=Cc1c(O)c2ccccc2oc1=O	0%	nt	0	2%	-23%	-12%
C=CCn1c(=O)c2ccc(C(=O)NCc3ccccc3)cc2n(Cc2cccc(Cl)c2)c1=O	28µM*	-6%	0	5%	5%	12%
COc1ccc(-c2ccc(C(=O)Nc3ccc(OC)nc3)c3occc23)c(C)c1	35µM*	nt	nt	5%	nt	nt
Cc1ccc(C2C=C(c3ccccc3)Nc3nc(N4C(=O)CCC4=O)nn32)cc1 (configuration not stated)	nt	0%	?	0%	-14%	?
COc1cc2c(NC3CCN(C)CC3)nc(N3CCCN(C)CC3)nc2cc1OCC1CCCCN1 (configuration not stated)	4%	nt	nt	0%	nt	nt
COc1ccc(C(=O)N2CCCC(c3nc(-c4ccc(OC)c(OC)c4)no3)C2)c(OC)c1 (configuration not stated)	28µM*	-1%	2	1%	-12%	-7%
O=C(Nc1ccccc1Cl)c1cc(C2CCCN(C(=O)c3cccs3)C2)on1 (configuration not stated)	1%	nt	nt	0%	nt	nt
CCOC(=O)C1CCN(S(=O)(=O)c2cccc(-c3cn4cc(Cl)ccc4n3)c2)CC1	?	2%	9	8%	-8%	21%
Cc1ccccc1NC(=O)CN1C(=O)S/C(=C\c2cccn2-c2cccc(C(=O)O)c2)C1=O	-3%	0%	13	14%	14%	19%
C/C=C(\C)C(=O)OC1c2c(ccc3ccc(=O)oc23)OC(C)(C)C1OC(C)=O (configuration not stated)	32µM*	-3%	3	0%	-17%	-1%
CCc1cc2c(=O)c(Oc3ccccc3)c(C)oc2cc1O	7.9µM*	-1%	4	2%	4%	1%

Screens from PubChem BioAssay.
